High-throughput results: PubChem, National Center for Advancing Translational Sciences (NCATS)
TbPYK inhibitor: inhibitors of Trypanosoma brucei pyruvate kinase; TbPYK enzyme, Kinase-Glo Plus ATP luminescence, 45 min; Q57TT1; Potency, µM (series often up to 76.8 µM), without a hit: at the top dose activity, negative = inhibition, hits mostly inhibitors; actives 0.12% (n = 410,000); note: potency is the fitted concentration of half-maximal effect; % is set by controls: 0 for no effect and ±100 for the full control effect; nearly all actives have a fitted effect of over 50% in size
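Enzyme and substrate buffer are dispensed first and compound is pin-transferred. ADP at 130 uM final then starts the reaction, which runs 45 min at room temperature. Detection reagent is added for 10 min before luminescence is imaged.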
LmPK inh: inhibitors of Leishmania mexicana pyruvate kinase. actives 0.37% (n = 290,000). Q27686. purified LmPK, Kinase-Glo ATP luminescence, 1 h. Potency, µM (series often up to 57.5 µM), for the others: at the highest dose activity change, negative = inhibition, usual class: inhibitors. AID 1721; note: potency is the fitted concentration of half-maximal effect; % is set by controls: 0 for no effect and ±100 for the full control effect
Target sequence (Q27686 whole entry, looked up): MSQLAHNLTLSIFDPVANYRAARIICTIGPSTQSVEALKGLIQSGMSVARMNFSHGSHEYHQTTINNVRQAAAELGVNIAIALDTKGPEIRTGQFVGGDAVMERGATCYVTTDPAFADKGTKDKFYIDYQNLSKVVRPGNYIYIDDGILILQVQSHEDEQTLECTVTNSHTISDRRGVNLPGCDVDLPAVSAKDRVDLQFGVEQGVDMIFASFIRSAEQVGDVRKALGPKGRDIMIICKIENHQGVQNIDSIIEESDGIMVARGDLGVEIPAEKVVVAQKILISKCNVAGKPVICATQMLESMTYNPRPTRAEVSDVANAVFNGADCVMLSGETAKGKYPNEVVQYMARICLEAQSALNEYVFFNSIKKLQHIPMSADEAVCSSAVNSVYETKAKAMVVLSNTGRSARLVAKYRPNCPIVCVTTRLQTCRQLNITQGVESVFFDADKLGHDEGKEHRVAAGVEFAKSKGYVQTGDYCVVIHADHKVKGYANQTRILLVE
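ATP generated from ADP (0.1 mM) and PEP (0.5 mM) by 0.1 nM LmPK over 1 h at room temperature (pH 7.2 imidazole buffer) was detected by coupled luciferase luminescence. Values were normalized to uninhibited and no-enzyme wells.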
Sm TGR inh: inhibitors of Schistosoma mansoni thioredoxin glutathione reductase. Q962Y6. purified TGR, DTNB reduction, TNB absorbance 405 nm. Potency, µM (top dose mostly 114 µM), for inactives: top-dose activity change, negative = inhibition, usual class: inhibitors. actives 3% (n = 360,000); note: potency is the fitted concentration of half-maximal effect; % is set by controls: 0 for no effect and ±100 for the full control effect; nearly all actives have a fitted effect of over 60% in size
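TGR 20 nM + NADPH 100 uM (dispensed conc.), cpd preinc 15 min RT; start with NADPH (500 uM addition) then DTNB (15 mM addition). Kinetic TNB absorbance, 405 nm filter. Four-parameter Hill fit across titration.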
RE007 growth inh: less growth of the S. pombe RE007 Vpr strain; S. pombe RE007 Vpr strain, BacTiter-Glo ATP luminescence, 24 h; Potency, µM (titrated, usually from 92.2 µM), for inactives: at the top dose activity change, negative = less growth, actives largely listed as inhibitors; actives 0.21% (n = 360,000); active = well fitted falling curve with a large enough effect; inconclusive = small, poorly fitted or top-dose-only effect; inactive = no such curve, though single readings can be large or run the other way; note: potency is the fitted concentration of half-maximal effect; % is set by controls: 0 for no effect and ±100 for the full control effect; nearly all actives have a fitted effect of over 50% in size
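Fission yeast strain RE007, carrying one chromosomally integrated HIV-1 vpr copy, was seeded at OD 0.01 in PMG+AL medium with 23 nL pinned compound. After 24 h at 30 °C and 99% humidity, viability was read by BacTiter-Glo luminescence.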
SARS PLpro yeast: blocks SARS-CoV papain-like protease in a yeast assay; S. cerevisiae expressing SARS-CoV PLpro, growth rescue; Potency, µM (doses to about 32.9 µM), for inactives: at the highest dose activity, positive = growth rescue, actives largely listed as activators; actives 0.19% (n = 330,000); calls by dose curve; note: potency is the fitted concentration of half-maximal effect; 0% is about no effect; nearly all actives have a fitted effect of over 55% in size
NS1 function inh: inhibitors of influenza NS1 protein function. Potency, µM (highest dose often 46.1 µM), without a hit: at the top dose activity, positive = more growth. actives 0.4% (n = 270,000). AID 2326; calls by dose curve; note: potency is the fitted concentration of half-maximal effect; actives are rising curves; nearly all actives have a fitted effect of over 50% in size
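In this qHTS, NS1 from influenza A is expressed in budding yeast, where it slows growth. Cells are switched from glucose to 2% galactose medium (pH 6.0, -URA), treated with compound, and growth recovery is read at OD600.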
Flu NS1 inh: validation of influenza NS1 protein function inhibitors. activity change, negative = inhibition, % at 32.9 µM. shares compounds with NS1 function inh. 1,400 tested, under 10 active. influenza NS1 function cell assay, 15-point titration; calls by dose curve; note: 0% is about no effect
PR8 titer: influenza NS1 inhibitors: inhibition of influenza A/PR/8/34 replication; shares compounds with NS1 function inh; actives 30% (n = 95); virus titer (log TCID50), log10 TCID50 at 5 µM; AID 504647; MDCK infected influenza A/PR/8/34, virus titer TCID50; stronger effect = lower value; call rule not given here
* hit, by the source's call; ? = inconclusive; . = no result shown; [ ] = remark or other dose. Hits are enriched below; roughly 3.3% of the tested compounds scored in any of these assays. Unless noted, calls come from the whole dose curve; as a rule, active = well fitted curve in the direction sought with a large enough effect; inconclusive = small, poorly fitted or top-dose-only effect, or another doubt; inactive = no such curve, though single readings can be large; an effect the other way counts as inactive or inconclusive.

SMILES	TbPYK inhibitor	LmPK inh	Sm TGR inh	RE007 growth inh	SARS PLpro yeast	NS1 function inh	Flu NS1 inh	others
Cc1ccc(S(=O)(=O)CCc2nnc(N)s2)cc1C	-9.4%	5.6%	0.3%	-3.6%	10.6%	15.0%	.
CCOc1ccc(S(=O)(=O)Nc2ccccn2)c2ccccc12	0.0%	0.5%	6.1%	-2.6%	-1.8%	1.12µM*	-12.5
COc1ccccc1/C=N/NC(=O)c1[nH]c(C)c(C(=O)N/N=C/c2ccccc2OC)c1C	-0.1%	7.1%	8.6%	13.5%	-10.5%	?	?
COc1cccc(C(=O)Nc2ncc3c(n2)CC(c2ccc(OC)cc2OC)CC3=O)c1 (configuration not stated)	2.5%	2.6%	4.3%	10.5%	6.3%	10µM*	-24.2
CC(=O)Nc1ccc(/C(C)=N/Nc2nc(Nc3cccc4ccccc34)nc(N3CCOCC3)n2)cc1	-3.9%	0.4%	3.5%	4.8%	7.9%	4.47µM*	?
Cc1c(Cl)c([N+](=O)[O-])nn1CC(=O)N1CCCC1	-0.6%	-3.1%	-12.7%	10.3%	24.1%	?	6.5
Cc1cc(NC(=O)CSc2nnc(-c3cccs3)n2N)no1	-0.4%	-1.8%	-0.6%	14.5%	9.0%	?	-7.5
COc1ccccc1C(=O)NCCn1cc(SCC(=O)Nc2nnc(C)s2)c2ccccc21	-1.1%	4.6%	-31.9%	5.5%	5.2%	12.6µM*	11.1
COc1cc(-c2nn3c(-c4ccco4)nnc3s2)cc(OC)c1OC	.	-0.9%	-1.3%	.	-1.0%	3.2%	.
COc1ccc(C(=O)Oc2cc(/C=N/NC(N)=S)ccc2OC)cc1	0.3%	3.5%	12.9%	-4.8%	?	8.91µM*	-38.7
O=C(Nc1ccccc1C(F)(F)F)N1CCC(CN2CCc3ccccc3C2)CC1	7.7%	.	-1.3%	.	.	.	.
O=C(C1=NN(c2ccccc2)C2C(=O)N(c3ccccc3Cl)C(=O)C12)c1ccccc1 (configuration not stated)	6.2%	4.9%	8.8%	-13.4%	-8.9%	5.62µM*	-29.0	PR8 titer=8
CCN1CCN(C(=O)CS(=O)Cc2nc(-c3ccc(OC)cc3)oc2C)CC1 (configuration not stated)	1.0%	10.5%	?	-2.7%	6.7%	1.3%	.
COCCC(=O)N1CCCC(C(=O)c2ccc(C(F)(F)F)cc2)C1 (configuration not stated)	-10.5%	0.1%	-0.7%	-6.1%	-0.7%	10.3%	.
C/C(=N\Nc1ccccc1)c1c(O)n(Cc2ccccc2)c(=O)[nH]c1=O	-2.1%	-2.5%	-29.3%	176.1%	-0.7%	10µM*	-13.2
CCOc1ccccc1CNC(=O)CCCC(=O)n1nc(C)c2ccccc21	-6.0%	6.6%	-5.1%	25.6%	0.8%	?	?
COc1ccc(-n2c(O)c(/C=N/NS(=O)(=O)c3ccc(C)cc3)c3ccccc3c2=O)cc1OC	-5.1%	0.3%	-9.5%	4.3%	0.6%	10µM*	-0.2
Cc1ccc(Sc2ncccc2C(=O)O)cc1C	-0.8%	1.6%	5.4%	-6.7%	-3.4%	?	0.3
CCOC(=O)C1CCN(Cc2c(O)c3ccccc3oc2=O)CC1	1.1%	0.8%	-35.5%	12.0%	-1.5%	3.1%	.
CC(=O)N(Cc1c(C)nn(-c2ccccc2)c1Cl)c1ccc(Cl)cc1	0.4%	5.4%	2.1%	11.4%	9.4%	-22.6%	.
CCOc1ccc(Nc2nc3ccccc3n3c(CC)nnc23)cc1	-3.9%	.	-8.6%	.	.	.	.
CCCC1(c2ccccc2)NC(=O)N(CC(=O)c2[nH]c(C)c(C(=O)OCC)c2C)C1=O (configuration not stated)	3.0%	-0.5%	-9.1%	24.6%	0.1%	?	16.3	PR8 titer=6.66*
C/C(=N\NC(=O)C1CCCC1)c1ccc(Cl)cc1	4.4%	1.0%	2.3%	0.1%	8.1%	?	1.5
N#CC1=C(N)C(C#N)(C#N)C(c2cccnc2)C2CCCC=C12 (configuration not stated)	.	-2.7%	-26.4%	.	-4.7%	4.8%	.
Cc1[nH]c2ccccc2c1N=Nc1ccccc1C(=O)O	-2.9%	-4.9%	-13.4%	-5.4%	16.9%	4.47µM*	14.8
SMILES	TbPYK inhibitor	LmPK inh	Sm TGR inh	RE007 growth inh	SARS PLpro yeast	NS1 function inh	Flu NS1 inh	others
Oc1ccc(F)c2cccnc12	?	-0.5%	11.5%	1.1%	0.1%	-2.0%	.
O=c1cnc2cnc(Oc3ccccc3)nc2n1CCc1ccccc1	-5.2%	.	.	.	.	.	.
Cc1ccc(Nc2nnc(SC/C(O)=C(\C#N)c3nc4ccccc4[nH]3)s2)c(C)c1	-11.0%	5.4%	-9.5%	-6.5%	-1.5%	7.9%	.
COC(=O)[C@@]1(Cc2ccc(F)cc2)[C@H]2c3cc(C(=O)N4CCCC4)n(CCc4ccc(O)c(O)c4)c3C[C@H]2CN1C(=O)c1ccccc1	.	-1.5%	?	.	7.5%	8.91µM*	3.9
Cc1cc(C(=O)N[C@@H](c2ccccc2)[C@]2(C)C[C@H]2[C@@H](C)C(=O)Nc2ccc3ccccc3c2)no1	2.0%	1.0%	-5.8%	-6.5%	?	11.2µM*	11.5
CN(C)S(=O)(=O)c1ccc2c(c1)N(CC(=O)NCc1ccccc1)C(=O)C1CCCCN21 (configuration not stated)	-2.7%	.	-3.7%	.	.	.	.
COc1ccc(/C=C/C(=O)NCCCc2ccccc2)cc1OC	-4.4%	0.2%	-20.4%	-11.2%	5.0%	-4.5%	.
O=C1CC(c2ccco2)CC(O)=C1C=NCC1CCNCC1 (configuration not stated)	3.3%	0.9%	?	17.0%	4.8%	10µM*	1.8
Cc1ccc(C2N(c3ccc(F)cc3)C(=O)C3CCCN32)cc1 (configuration not stated)	-6.8%	1.0%	1.1%	4.2%	2.8%	1.78µM*	-8.9
CCOc1cc(/C=N/NC(=O)COc2ccc(Cl)cc2)ccc1OS(=O)(=O)c1ccccc1	-2.1%	-5.4%	9.6%	7.4%	22.1%	2µM*	?	PR8 titer=7.66
Cc1sc(NC(=O)c2ccccc2)c(C(c2ccccn2)N2CCN(CCO)CC2)c1C (configuration not stated)	-9.7%	1.3%	-0.2%	-27.0%	14.3%	24.0%	.
Cc1ccc(NC(=S)NC2CCSc3ccccc32)cc1 (configuration not stated)	0.0%	0.6%	-0.7%	9.1%	27.8%	1.41µM*	-0.1
O=C(Cc1ccsc1-c1ccccc1)NO	-15.7%	-11.4%	3.9%	5.1%	1.8%	?	8.0
O=C(NCc1cc(C(F)(F)F)cc(C(F)(F)F)c1)C12CN(Cc3ccccc3)CC1C(c1cccc([N+](=O)[O-])c1)=NO2 (configuration not stated)	2.9%	-1.9%	-0.2%	?	-1.7%	22.4µM*	-18.4	PR8 titer=7.33*
